Data as given in PubChem BioAssay (NCI).
The panel holds about 83,000 compounds, 20% with a hit somewhere; the sample as a whole holds those more often.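 Compound tested at a single concentration for 48 hours in 96-well plates; a percent growth value below 10 was scored as active.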 Unmarked numbers belong to inactive results. Active and inactive are the calls of the source.

What was measured:
Assay in all cases: NCI-60 one-dose screen, 48 h (100 = growth as untreated, 0 = no growth, -100 = all killed)
Settings in all cases: 10 µM
[1] = tested on: NCI-H226 lung
[2] = tested on: NCI-H322M lung
[3] = tested on: HOP-62 NSCLC
[4] = tested on: NCI-H460 lung
[5] = tested on: NCI-H522 lung
[6] = tested on: A549/ATCC NSCLC
[7] = tested on: 786-0 renal
[8] = tested on: COLO 205 colon
[9] = tested on: DU-145 prostate

Row | SMILES | growth [1] | growth [2] | growth [3] | growth [4] | growth [5] | growth [6] | growth [7] | growth [8] | growth [9]
1 | COc1ccc(NC(=O)Cc2nc3nc4sc(C)c(C)c4c(=O)n3[nH]2)cc1 | 86.7% | 94.5% | 107% | 110% | 90.3% | 91.2% | 104% | 118% | 110%
2 | COc1ccc(-c2nn(-c3cccc(NC(=O)c4ccc(N5CCOCC5)c(C(F)(F)F)c4)c3)cc2-c2ccncc2)cc1Cl | 83.6% | 80.3% | 73.7% | 62.1% | 41% | 54.7% | 37.9% | 54.6% | 91.8%
3 | COc1ccc(OC)c(/C=C/c2nnc(Nc3ccc(Cl)cc3)o2)c1 | 56.1% | 58.6% | 35.3% | 15.5% | 92.9% | 40.2% | 27.9% | 74.2% | 78.9%
4 | COc1cc([C@@H]2c3cc4c(cc3C(Br)[C@H]3COC(=O)[C@H]23)OCO4)cc(OC)c1OC (stereo partly specified) | 97.8% | 42.2% | -13% (active) | -50.8% (active) | -46.5% (active) | -24% (active) | 9.16% (active) | -88.4% (active) | -82.4% (active)
5 | COc1ccccc1/C=C/C(=O)c1ccccc1 | 85% | 91.9% | 88.3% | 90% | 62.7% | 67% | 98.4% | 84.8% | 87.6%
6 | COc1ccc(-c2nc3ncccn3c2-c2nnc(-c3ccsc3C)o2)cc1 | 61.6% | 84.4% | 23.8% | 59.9% | 53.6% | 78.8% | 90.9% | 110% | 88.3%
7 | COc1ccc(-c2nn(-c3cccc(NC(=O)Nc4ccccc4)c3)cc2-c2ccncc2)cc1Cl | 70.6% | 39.5% | 46% | 4.93% (active) | 5.77% (active) | -4.41% (active) | 42.2% | -50.6% (active) | 50.1%
8 | CCN1CCC(CCOC)(CN2c3ccccc3Sc3ccc(Cl)cc32)C1 (stereo unspecified) | 73.9% | 65.7% | 58.3% | 24.1% | 65.1% | 61.1% | 48.7% | 40% | 69.5%
9 | COc1ccc(Oc2nc(NC3CCCC3)nc(Sc3ccc(OC)cc3)n2)cc1 | 67.4% | 90.5% | 75.7% | 47.7% | 66.9% | 72.8% | 79.9% | 82.2% | 91.7%
